The values below are quoted from earlier work in PubChem BioAssay AID977611.

The nature of the data set: PubChem AID 977611. The settings on record: PDB protein-ligand complexes, literature Kd.

The campaign covered roughly 3,900 compounds. About 3,900 (100%) were called active. No cut-off is given here; in the data, nearly all actives have Kd up to about 4200 µM. So high a share suggests a set chosen from earlier hits. The list shows a part of the results. Peptide text beside a SMILES is read from it.

Take `CNc1ncnc2c1ncn2[C@@H]1O[C@H](CO)[C@@H](O)[C@H]1O`: under “protein: YTH domain-containing family protein 2 YTH-YTHDF2, PDB entry 4rdn”, the Kd – broadly, the free concentration of one partner at which half of the binding sites on the other are occupied at equilibrium, for simple one-to-one binding – is 1.2 µM (active). In the case of `O[C@@H]1[C@H](O)[C@@H](CO[P+](O)(O)O)O[C@H]1n1cnc2c(NCc3ccco3)ncnc21`, where the note is “protein: 2'-deoxynucleoside 5'-phosphate N-hydrolase 1, DNPH1 (RCL), PDB entry 4kxn”, the Kd was 0.8 µM (active). Regarding `O[C@@H]1[C@H](O)[C@@H](CO[P+](O)(O)O)O[C@H]1n1cnc2c(NC3CCCC3)ncnc21`, the Kd (protein: 2'-deoxynucleoside 5'-phosphate N-hydrolase 1, DNPH1 (RCL), PDB entry 4kxl) was 0.6 µM (active).

On to `CN(C)[C@@H](Cc1cnc[nH]1)C(=O)O`, for which the Kd runs as follows: (protein: Histidine-specific methyltransferase EgtD, PDB entry 4pin) 4 µM (active); (protein: Histidine-specific methyltransferase EgtD, PDB entry 4pio) 2 µM (active).

As for `C=C1C/C=C/[C@H](OC)[C@H](OC(N)=O)C(=C)C[C@@H](C)[C@@H](O)[C@@H](OC)C[C@H](C)CC2=C(OC)C(=O)C(C)=C(NC1=O)C2=O`, the Kd (protein: ATP-DEPENDENT MOLECULAR CHAPERONE HSP82, PDB entry 4as9) was 16.3 µM (active). `OCc1cn([C@H]2O[C@H](CO)[C@@H](O)[C@H](O)[C@@H]2O)nn1`: the Kd (protein: Concanavalin-A ConA, PDB entry 4pf5) is 3.3 µM (active). In the case of `CCC(=O)O[C@H](CCOCc1ccccc1)[C@@H](C)[C@H](O)[C@@H](C)CCC(=O)[C@H](C)[C@H](OC(C)=O)[C@H](C)/C=C/N(C)C=O`, for the setting “protein: Actin, alpha skeletal muscle, PDB entry 4k42”, the Kd was 0.285 µM (active).

In the case of `NC1N=C2NN=C(CC(=O)O)C(=O)C2C(=O)N1` (stereo unspecified), the Kd (protein: Dihydropteroate Synthase, PDB entry 4dai) is 0.11 µM (active).

For the compound `O=C1NC(=O)[C@H](Cc2ccccc2)N1`, the Kd (protein: Mhp1, PDB entry 2JLO) is 54 µM (active). With `O=C1N=C(Cc2cccc(Br)c2)C(=O)N1`, for the setting “protein: nucleobase-cation-symport-1 family hydantoin transporter Mhp1, PDB entry 4d1c”, the Kd is 2 µM (active).

For the compound `CCCCCCCCC(=O)c1cc(O)c(O)c(O)c1`, the Kd (protein: Nuclear receptor subfamily 4 group A member 1, PDB entry 4jgv) is 0.27 µM (active).

`C[C@]12CC(=O)[C@H]3[C@@H](CCC4=CC(=O)CC[C@@]43C)[C@@H]1CC[C@@H]2C(=O)CO`: the Kd (protein: Phospholipase A2 VRV-PL-VIIIa, PDB entry 4qf7) was 0.0025 µM (active). As for H-QQHHLGGAKQAGDV-OH, the Kd (protein: FIBRONECTIN-BINDING PROTEIN A, PDB entry 4b60) is 3.7 µM (active). Take H-GALGGAKQAGAV-OH: where the note is “protein: Clumping factor A (ClfA), PDB entry 2vr3”, the Kd was 10.5 µM (active). In the case of H-LESKPYNPFEEEEED-OH, the Kd (protein: C-terminal domain of EH domain-containing protein 1, PDB entry 2ksp) is 57 µM (active). H-KSAVTTVVNP-OH: the Kd (protein: Integrin beta-1-binding protein 1, PDB entry 4dx9) is 5 µM (active).

On to H-FNYESTGPFTAK-OH, for which the dissociation constant Kd (protein: EH domain-containing protein 1 C-terminal domain, PDB entry 2kfh) was 2400 µM (active).

As to H-FNYESTNPFTAK-OH, the Kd (protein: EH domain-containing protein 1 C-terminal domain, PDB entry 2kff) was 245 µM (active).

On to H-FNYESTDPFTAK-OH, for which the Kd (protein: EH domain-containing protein 1 C-terminal domain, PDB entry 2kfg) was 1200 µM (active). In the case of `COC1=CC=C2CC3C4CC5OCOC5CC4CCN3C[C@H]2[C@@H]1OC` (stereo partly specified), the Kd (protein: Putative regulatory protein, PDB entry 3vw2) is 17.9 µM (active). For the compound `Cc1cc2c([nH]1)NC(=O)N([C@@H]1O[C@H](CO)[C@@H](O)[C@H]1O)C2`, the Kd (protein: NupC family protein CNT-7C8C, PDB entry 4pd8) was 0.94 µM (active).

For the compound H-DDISLLK-OH, the Kd (protein: human GGA1(Golgi-localizing, ?-adaptin ear homology domain, ARF-interacting) VHS domains, PDB entry 1ujj) is 0.8 µM (active). In the case of `CC[C@H](C)[C@H](NC(=O)[C@H](CC(=O)O)NC(=O)[C@@H](N)CC(=O)O)C(=O)N[C@@H](CO[P+](O)(O)O)C(=O)N[C@@H](CC(C)C)C(=O)N[C@@H](CC(C)C)C(=O)N[C@@H](CCCCN)C(=O)O`, the Kd (protein: human GGA1(Golgi-localizing, ?-adaptin ear homology domain, ARF-interacting) VHS domains, PDB entry 1ujk) was 0.27 µM (active).

`Cc1nc2ccccc2c(-c2ccc3c(c2)CCCO3)c1[C@H](OC(C)(C)C)C(=O)O`: for the setting “protein: Integrase IN CCD (H171T mutant), PDB entry 4tsx”, the Kd is 10.3 µM (active).

Take `CN(C)Cc1c[nH]c2c(CCCO)cccc12`: for the setting “protein: Phospholipase A2 VRV-PL-VIIIa, PDB entry 4qgd”, the Kd is 0.037 µM (active).

As to H-TNLYML-OH, the Kd (protein: E. coli UDP-N-acetylglucosamine acyltransferase (LpxA), PDB entry 4j09) was 17 µM (active).

Regarding H-DAEFRA-OH, for the setting “protein: 3D6 FAB ANTIBODY, PDB entry 4onf”, the Kd is 0.0012 µM (active).

`C[C@H](N)C(=O)N[C@@H](CO[P+](O)(O)O)C(=O)N[C@@H](CCC(N)=O)C(=O)N[C@@H](CCC(=O)O)C(=O)N[C@@H](Cc1ccc(O)cc1)C(=O)O`: for the setting “protein: Mediator of DNA damage checkpoint protein 1(MDC1/NFBD1), PDB entry 2azm”, the Kd was 2.2 µM (active). In the case of H-TNEFYA-OH, the Kd (protein: the PDZ Tandem of Syntenin 1, PDB entry 1ybo) was 160 µM (active). As to H-TYKFFEQ-OH, under “protein: adaptor protein complex 4 (AP-4) mu4 subunit C-terminal domain D190A mutant, PDB entry 4mdr”, the Kd is 40.6 µM (active). As for `Oc1ccc(F)cc1O`, the Kd reads like this: (protein: Protocatechuate 3,4-dioxygenase alpha chain 3,4-PCD, PDB entry 4whq) 75 µM (active); (protein: Protocatechuate 3,4-dioxygenase alpha chain 3,4-PCD, PDB entry 4whr) 75 µM (active); (protein: Protocatechuate 3,4-dioxygenase alpha chain 3,4-PCD, PDB entry 4whs) 75 µM (active).

For `CSCC[C@H](NC(=O)[C@@H](N)CC(=O)O)C(=O)N[C@@H](Cc1ccc(O)cc1)C(=O)N[C@@H](C)C(=O)O` (H-DMYA-OH), the Kd (protein: E3 ubiquitin-protein ligase RNF31 HOIP PUB Domain, PDB entry 4p0b) is 0.29 µM (active).

With H-MFAAFDYIA-OH, where the note is “protein: 3-phosphoinositide-dependent protein kinase 1 PDK1, PDB entry 4rrv”, the Kd is 0.04 µM (active).
